Screening results as filed in PubChem BioAssay.
PI5P4Ka inh: inhibitors of human PI5P4K alpha; P48426; PI5P4Kalpha enzyme, ADP-Glo luminescence, 60 min; stronger effect = lower value; max response, %; 330,000 tested, 1.2% active; active means max response of -50% or lower; inconclusive means between -30% and -50%; inactive means -30% or higher; further: value at the top dose of about 77 µM
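Quantitative HTS of the MLSMR library against PI5P4Kalpha with substrate. ATP added last at 5 microM final; room temperature, 60 minutes. Remaining ATP depleted, ADP converted and read as luminescence.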
HP1b chromo inh: blocks HP1-beta chromodomain binding to methylated histone tails; P83916; AlphaScreen HP1-beta / biotin-H3K9me3 peptide binding; Potency, µM (highest dose often 114 µM), most hits filed as inhibitors; 390,000 tested, 0.56% active; AID 540317; further: nearly all actives have a fitted effect of over 70% in size
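HP1-beta protein (50 nM final) preincubated 30 min at room temperature with biotinylated H3(1-18)K9me3 peptide (50 nM) in PBS pH 7.4, 0.01% Tween-20, then compound added for 30 min. AlphaScreen streptavidin donor/nickel chelate acceptor beads (10 ug/mL final), 30 min dark, luminescence read.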
G9a inh: inhibitors of human histone lysine methyltransferase G9a. G9a H3K9 monomethylation, AlphaScreen, 2 h. 350,000 tested, 8.8% active. Potency, µM (doses to about 102 µM), actives largely listed as inhibitors. Q96KQ7; further: nearly all actives have a fitted effect of over 75% in size
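Enzyme 20 nM + cpd, 15 min RT; add b-H3K9 pep 500 nM / SAM 20 uM; 2 h RT; anti-H3K9me1 Ab 0.5 ug/mL + SA donor / anti-rabbit acceptor beads 20 ug/mL each, 10 min; AlphaScreen read.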
PLK1 PBD block: PLK1 (human) polo-box domain binding inhibition. P53350. Plk1 PBD binding of FITC phosphopeptide, fluorescence polarization. Potency, µM, actives largely listed as inhibitors. 360,000 tested, 2.8% active. AID 720504; further: series mostly up to about 57 µM; nearly all actives have a fitted effect of over 65% in size
Target sequence (P53350 whole entry, looked up, the tested form may be a part): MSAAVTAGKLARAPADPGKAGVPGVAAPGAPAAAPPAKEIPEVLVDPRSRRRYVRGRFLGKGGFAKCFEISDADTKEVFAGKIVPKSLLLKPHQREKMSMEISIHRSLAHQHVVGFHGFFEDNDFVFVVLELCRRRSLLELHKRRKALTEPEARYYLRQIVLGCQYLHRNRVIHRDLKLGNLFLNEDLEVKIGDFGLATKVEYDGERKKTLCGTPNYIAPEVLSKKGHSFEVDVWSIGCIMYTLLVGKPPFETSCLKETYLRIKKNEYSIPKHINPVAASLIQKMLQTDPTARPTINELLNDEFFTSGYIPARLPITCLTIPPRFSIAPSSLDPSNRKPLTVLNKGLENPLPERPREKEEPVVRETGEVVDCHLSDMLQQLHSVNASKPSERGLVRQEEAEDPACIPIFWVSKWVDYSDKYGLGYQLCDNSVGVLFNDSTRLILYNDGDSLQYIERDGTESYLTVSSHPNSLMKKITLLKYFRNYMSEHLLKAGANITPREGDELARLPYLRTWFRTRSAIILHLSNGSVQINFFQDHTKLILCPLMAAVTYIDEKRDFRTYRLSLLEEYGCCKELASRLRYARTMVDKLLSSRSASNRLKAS
BAZ2B inh: blocks human BAZ2B; AlphaScreen BAZ2B-H3K14Ac peptide displacement; Potency, µM (top dose mostly 114 µM), usual class: inhibitors; 360,000 tested, 4.4% active; AID 504333; further: nearly all actives have a fitted effect of over 60% in size
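BAZ2B 50 nM plus b-H3(5-23)K14Ac 50 nM, PBS pH 7.4/0.01% Tween-20, 30 min RT; compound added (max 110 uM), 30 min RT; streptavidin donor/Ni-chelate acceptor beads 10 ug/mL final, 20 min dark; AlphaScreen read.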
JMJD2A Tudor inh: inhibitors of human JMJD2A Tudor domain; AlphaScreen JMJD2A-Tudor / H3K4me3 peptide binding; Potency, µM (doses to about 114 µM), usual class: inhibitors; 390,000 tested, 4.4% active; further: nearly all actives have a fitted effect of over 50% in size
A number is an active result; [ ] = remark or other dose. This is a sample that favours compounds with a hit; in the whole collection about 12% have one here. Unless noted, the call rests on the fitted dose curve; in most records, active means well fitted curve in the direction sought with a large enough effect; inconclusive means small, poorly fitted or top-dose-only effect, or another doubt; inactive means no such curve, though single readings can be large; an effect the other way counts as inactive or inconclusive.

Screening Cc1cc(OCC(=O)Nc2ccncc2)cc(C)c1Cl returned PI5P4Ka inh inactive, HP1b chromo inh inactive, G9a inh inactive, PLK1 PBD block inactive, BAZ2B inh inactive and JMJD2A Tudor inh inactive.
Cc1cccnc1CCNC(=O)CC1C(=O)NCCN1CC1CCCCC1 (stereo unspecified) was read as PI5P4Ka inh inactive, HP1b chromo inh inactive, G9a inh 40µM, PLK1 PBD block inactive, BAZ2B inh inactive and JMJD2A Tudor inh inactive.
Screening CCCCOC1(c2ccccc2)NC(=S)NN=C1c1ccccc1 (stereo unspecified) returned G9a inh 44.7µM and BAZ2B inh inactive.
Screening C/C(=N/NS(=O)(=O)c1ccc(F)cc1)c1ccncc1 returned PI5P4Ka inh inactive, HP1b chromo inh inactive, G9a inh 22.4µM, PLK1 PBD block inconclusive, BAZ2B inh inactive and JMJD2A Tudor inh inactive.
For N#CC(C#N)=C1C=C2C=C(N3CCCCC3)CCC2CC1 (stereo unspecified) the results were PI5P4Ka inh inactive, HP1b chromo inh inconclusive, G9a inh inconclusive, PLK1 PBD block inactive, BAZ2B inh 45µM and JMJD2A Tudor inh inconclusive.
`O=C(O)CSc1nnc(CNc2cccc(C(F)(F)F)c2)n1Cc1ccco1` gave PI5P4Ka inh -71, HP1b chromo inh inactive, G9a inh inactive, PLK1 PBD block inactive, BAZ2B inh inconclusive and JMJD2A Tudor inh inactive.
Screening O=[N+]([O-])c1ccc(CNc2ccc(F)cc2)s1 returned PI5P4Ka inh inactive, HP1b chromo inh inactive, G9a inh 45µM, PLK1 PBD block inactive, BAZ2B inh 40µM and JMJD2A Tudor inh inconclusive.
Cc1ccccc1OCCn1cnc2c(N)ncnc21 was read as PI5P4Ka inh inactive, HP1b chromo inh inactive, G9a inh inactive, PLK1 PBD block inactive, BAZ2B inh inactive and JMJD2A Tudor inh inactive.
Cc1cccc(N(C(=O)c2snc(C(N)=O)c2N)C(C(=O)NCC2CCCO2)c2ccc(N(C)C)cc2)c1C (stereo unspecified) was read as PI5P4Ka inh inactive, HP1b chromo inh inactive, G9a inh 50µM, PLK1 PBD block inactive, BAZ2B inh 28µM and JMJD2A Tudor inh inactive.
COc1cccc(Oc2ccc(OC)cc2C(=O)O)c1 was read as PI5P4Ka inh inactive, HP1b chromo inh inactive, PLK1 PBD block inactive, BAZ2B inh inactive and JMJD2A Tudor inh 25µM.
`CCc1nnc(NC(=O)COc2ccc3c(c2)OCO3)s1` gave PI5P4Ka inh inactive, HP1b chromo inh inactive, G9a inh 44.7µM, PLK1 PBD block inactive, BAZ2B inh inactive and JMJD2A Tudor inh inactive.
`COc1ccc(N2CCN(C(=O)c3cn(Cc4ccccc4)nc3-c3cccnc3)CC2)cc1` gave PI5P4Ka inh inactive, HP1b chromo inh inactive, G9a inh 8.9µM, PLK1 PBD block inactive, BAZ2B inh inactive and JMJD2A Tudor inh inactive.
COc1ccc(N2COC3c4cccc5cccc(c45)C32)cc1 (stereo unspecified) was read as PI5P4Ka inh inactive, HP1b chromo inh inactive, G9a inh inconclusive, PLK1 PBD block inactive, BAZ2B inh 45µM and JMJD2A Tudor inh 63µM.
Screening CCCCc1cc(=O)oc2cc(C)c(CN3CCCC3)c(O)c12 returned HP1b chromo inh inactive, G9a inh inactive[12.7 µM], PLK1 PBD block inactive, BAZ2B inh 44.7µM and JMJD2A Tudor inh 50.1µM.
`CCCC(=O)N(c1ccc2oc(C)c(C(C)=O)c2c1)S(=O)(=O)c1ccc(C(=O)O)cc1` gave PI5P4Ka inh inactive, HP1b chromo inh inactive, G9a inh 35µM, PLK1 PBD block inactive, BAZ2B inh inactive and JMJD2A Tudor inh inactive.
CC1Cc2cc(S(=O)(=O)N3CCC(C(=O)N4CCN(c5ccccc5F)CC4)CC3)ccc2N1C(=O)C1CC1 (stereo unspecified) was read as PI5P4Ka inh inactive, HP1b chromo inh inactive, G9a inh inactive, PLK1 PBD block inactive, BAZ2B inh inactive and JMJD2A Tudor inh inactive.
`Cc1cccc(Nc2nnc(-c3ccc(C)c(S(=O)(=O)N4CCN(C)CC4)c3)c3ccccc23)c1` gave HP1b chromo inh inactive, G9a inh 18µM, BAZ2B inh inconclusive and JMJD2A Tudor inh inactive.
Screening CCOc1ccc(Cl)cc1CNCCNCCO returned HP1b chromo inh inactive, PLK1 PBD block inactive, BAZ2B inh inactive and JMJD2A Tudor inh inactive.
For O=C(COC(=O)CC1CCCC1)Nc1cc2c(cc1Cl)C(=O)c1ccccc1C2=O the results were PI5P4Ka inh inconclusive, HP1b chromo inh inactive, G9a inh inconclusive, PLK1 PBD block inactive, BAZ2B inh 56µM and JMJD2A Tudor inh 56µM.
Screening Cc1ccc(NC(=O)c2oc3ccccc3c2NC(=O)C23CC4CC(CC(C4)C2)C3)cc1 returned HP1b chromo inh inactive, G9a inh inactive, BAZ2B inh inconclusive and JMJD2A Tudor inh inactive.
Screening Cn1c(SCc2ccc(C#N)cc2)nnc1-c1cccc(Cl)c1 returned PI5P4Ka inh inactive, HP1b chromo inh inactive, G9a inh inactive, PLK1 PBD block inactive, BAZ2B inh inactive and JMJD2A Tudor inh inactive.
Screening Cc1ccc(-c2noc(C3CCCN(S(=O)(=O)c4ccc(S(=O)(=O)N(C)C)cc4)C3)n2)o1 (stereo unspecified) returned HP1b chromo inh inactive, G9a inh inactive, PLK1 PBD block inactive, BAZ2B inh inactive and JMJD2A Tudor inh inactive.
`COc1cccc(C(=O)NCC2CCCN(C(=O)c3ccc(C=O)cc3)C2)c1OC` (stereo unspecified) gave PI5P4Ka inh inactive, HP1b chromo inh inactive, PLK1 PBD block inactive, BAZ2B inh inactive and JMJD2A Tudor inh inactive.
For Cc1ccc(CNC(=O)Nc2ccccc2)c(C)c1 the results were PI5P4Ka inh inactive, HP1b chromo inh inactive, G9a inh inactive, PLK1 PBD block inactive, BAZ2B inh inactive and JMJD2A Tudor inh inactive.
`CCN(CC)CCNc1ncnc2c1sc1nc(N3CCOCC3)c3c(c12)CCCC3` gave PI5P4Ka inh inactive, HP1b chromo inh inactive, G9a inh 35µM, PLK1 PBD block inactive, BAZ2B inh inactive and JMJD2A Tudor inh inconclusive.
For O=[N+]([O-])c1cccc(-c2cc3ccccc3[nH]2)c1 the results were PI5P4Ka inh inactive, HP1b chromo inh inactive, G9a inh inactive, PLK1 PBD block inactive, BAZ2B inh inactive and JMJD2A Tudor inh inactive.
`COc1ccc(OC)c(/C=N/n2c(COc3ccccc3)n[nH]c2=S)c1` gave PI5P4Ka inh inactive, HP1b chromo inh inactive, G9a inh inconclusive, PLK1 PBD block inactive, BAZ2B inh inactive and JMJD2A Tudor inh inactive.
For COCCNC(=O)C1CCN(S(=O)(=O)c2ccc3c(c2)CCCN3C(C)=O)CC1 the results were HP1b chromo inh inactive, G9a inh inactive, BAZ2B inh inactive and JMJD2A Tudor inh inactive.
`Cc1c(NC(=O)Nc2cccs2)cccc1[N+](=O)[O-]` gave PI5P4Ka inh inactive, HP1b chromo inh inactive, G9a inh inconclusive, PLK1 PBD block inactive, BAZ2B inh inactive and JMJD2A Tudor inh inactive.
Screening Nc1nc(-c2cccs2)c(NC(=O)c2ccccc2)s1 returned HP1b chromo inh inactive, G9a inh 7.9µM, PLK1 PBD block inconclusive, BAZ2B inh inconclusive and JMJD2A Tudor inh inconclusive.
